Test results: PubChem BioAssay AID2562 (National Center for Advancing Translational Sciences (NCATS), 2010)
Records with an inconclusive call do not appear. Values without a mark were called inactive. Calls come from the whole dose curve; as a rule, active = well fitted curve in the direction sought with a large enough effect; inconclusive = small, poorly fitted or top-dose-only effect, or effect the other way, or another doubt; inactive = no such curve, though single readings can be large or run the other way.

Each compound was assayed against Pyruvate kinase PKLR (Homo sapiens) (UniProt P30613) (assay: Secondary LDH Assay for Activators of Human Reticulocyte Pyruvate Kinase: for Probe SAR). Details: purified hPK-R, LDH-coupled NADH fluorescence kinetic; series mostly up to 58.4 µM; activity change, positive = activation: at the top concentration.
Chain of Pyruvate kinase PKLR (Homo sapiens) (P30613 whole entry, looked up): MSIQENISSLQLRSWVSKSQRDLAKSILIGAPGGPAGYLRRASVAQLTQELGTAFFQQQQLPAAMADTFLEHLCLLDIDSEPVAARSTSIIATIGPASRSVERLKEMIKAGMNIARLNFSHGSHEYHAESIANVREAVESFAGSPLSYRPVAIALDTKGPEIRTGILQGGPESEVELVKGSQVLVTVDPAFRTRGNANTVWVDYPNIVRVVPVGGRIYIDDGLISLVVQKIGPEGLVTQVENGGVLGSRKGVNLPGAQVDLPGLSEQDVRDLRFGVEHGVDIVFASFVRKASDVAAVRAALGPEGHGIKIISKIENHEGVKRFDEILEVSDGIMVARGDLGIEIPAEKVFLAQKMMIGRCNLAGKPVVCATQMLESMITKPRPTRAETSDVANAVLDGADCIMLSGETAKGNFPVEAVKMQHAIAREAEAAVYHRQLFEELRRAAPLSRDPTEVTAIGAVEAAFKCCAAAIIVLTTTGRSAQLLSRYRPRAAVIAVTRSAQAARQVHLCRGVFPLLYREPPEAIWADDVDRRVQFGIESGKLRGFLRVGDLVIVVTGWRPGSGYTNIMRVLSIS
Text: NIH Chemical Genomics Center [NCGC] Wael M. Rabeh, Lyudmila Nedyalkova and Hee-Wan Park [Structural Genomics Consortium, 100 College St. Toronto, Ontario, Canada] NCGC Assay Overview: Human pyruvate kinase reticulocyte (hPK-R) enzyme was supplied as a highly purified (>95% pure) preparation from Structural Genomics Consortium in Toronto (Ontario, Canada) and a secondary assay was used to evaluate compounds. This assay couples the formation of pyruvate from hPK-R using lactate dehydrogenase (LDH) and NADH. The depletion of NADH is followed in a fluorescent-based kinetic assay that follows the formation of pyruvate to lactate, as catalyzed LDH. Pyruvate kinase substrates, PEP and ADP, were present in the assay at 0.1 mM and 4 mM respectively. In this kinetic assay initial rates were determined by following the fluorescence of NADH depletion.
NCGC Assay Protocol Summary: Three uL of substrate mix (final concentration, 50 mM Tris-Cl pH 8.0, 200 mM KCl, 15 mM MgCl2, 0.1 mM PEP, 4.0 mM ADP, and 0.2 mM NADH) was dispensed into black-solid 1536 well plates. 23 nL of compounds were delivered by a pin tool and 1 uL of enzyme mix (final concentrations, 10 nM hPK-R and 1 uM of LDH) was added. Plates were immediately placed in ViewLux (Perkin Elmer) and NADH fluorescence was determined at 30 second exposure intervals for between 3 and 6 minutes. Data were normalized to the uninhibited and EC100 activation using known activators such as fructose-bis-phosphate.

SMILES | activity change, positive = activation [%]
O=C1c2ccccc2C(=O)N1c1ncccc1O | 5.36
CSc1cc2c(s1)c1cnn(Cc3cccc(N)c3)c(=O)c1n2C | 21.1
O=C1c2ccccc2C(=O)N1c1cccc2cnccc12 | -1.61
Cc1ccc(NS(=O)(=O)c2ccc3c(c2)oc(=O)n3C)cc1C | 15.8
Fc1ccccc1-c1ccc(-c2nc3ccc(Cl)cn3c2Nc2ccc(Cl)cc2)o1 | 26.3
Cc1ccc(NS(=O)(=O)c2ccc3c(c2)N(C)C(=O)CO3)cc1C | 12.6
O=S1(=O)N=C(Oc2cccc(Cl)c2)c2ccccc21 | 11.5
O=C1CCc2cc(S(=O)(=O)Nc3ccc(Cl)cc3)ccc2N1 | 2.79
CCCCN1C(=O)c2ccccc2C1=O | -5.61
COc1cc(F)c(S(=O)(=O)N2CCCN(S(=O)(=O)c3cccc(N)c3)CC2)c(F)c1 | 14.3
Cc1ccc(NS(=O)(=O)c2cc3c(cc2F)NC(=O)CC3)cc1C | 29.9
O=C1CCc2cc(S(=O)(=O)Nc3ccncc3)ccc2N1 | 12.1
Cc1ccc(NS(=O)(=O)c2ccc3c(c2)CCN(C(=O)C(F)(F)F)C3)cc1C | 12.5
Cc1ccc(N[S+](=O)([O-])c2cc3c(cc2CCc2ccccc2)NC(=O)CO3)cc1C | 16.6
Cc1ccc(NS(=O)(=O)c2ccc(-c3ccccc3)cc2)cc1C | 8.23
Cc1ccc(NS(=O)(=O)c2ccc3c(c2)C(Cl)(Cl)C(=O)N3)cc1C | 22.3
COc1ccc(N2C(=O)c3ccccc3C2=O)cc1 | 15.9
Cc1ccc(NS(=O)(=O)c2cc3c(cc2N2CCC2)NC(=O)CC3)cc1C | 5.56
COc1cccc(NS(=O)(=O)c2ccc3c(c2)CCC(=O)N3)c1 | -0.178
Cc1ccc(NS(=O)(=O)c2cc3c(cc2-c2ccsc2)NC(=O)CO3)cc1C | 8.38

SMILES | activity change, positive = activation [%]
Cc1ccc(NS(=O)(=O)c2cc3c(cc2N(C)C)NC(=O)CC3)cc1C | 5.45
O=C1c2ccccc2C(=O)N1c1cccnc1 | 14
O=C1c2ccccc2C(=O)N1C1CCCCC1 | -3.06
O=C1CCc2cc(S(=O)(=O)Nc3ccc(F)cc3)ccc2N1 | 4.65
Cc1ccc(NS(=O)(=O)c2ccc3c(c2)NC(=O)CO3)cc1C | 19.8
O=S1(=O)N=C(Oc2ccccc2Cl)c2ccccc21 | 7.37
COc1ccc(NS(=O)(=O)c2ccc3c(c2)CCC(=O)N3)cc1 | 3.97
COc1cc(N2C(=O)c3ccccc3C2=O)c2ncccc2c1 | -7.54
Cc1ccc(NS(=O)(=O)c2ccc3c(ccn3C)c2)cc1C | 15.4
Cc1ccc(NS(=O)(=O)c2ccc3c(c2)CCC(=O)N3)cc1C | 15.6
O=C1c2ccccc2C(=O)N1c1cc(=O)c2ccccc2[nH]1 | 6.46
Cc1ccc(-c2nc3ccc(Cl)cn3c2Nc2ccccc2)o1 | -3.81
Cc1ccc(NS(=O)(=O)c2cccc(F)c2)cc1C | 3.69
O=C1c2ccccc2C(=O)N1c1cncc2ccccc12 | 0.998
CC(=O)N1CCc2cc(S(=O)(=O)Nc3ccc(C)c(C)c3)ccc21 | 15.7
CNc1cccc(S(=O)(=O)N2CCN(S(=O)(=O)c3ccc4c(c3)OCCO4)CC2)c1 | 0.495
Cc1ccc(NS(=O)(=O)c2cc3c(cc2Cl)NC(=O)C3)cc1C | 9.95
O=C1c2ccccc2C(=O)N1c1ccc(Cl)cc1 | -6.82
Cc1nc(-c2ccc(S(=O)(=O)Nc3ccc(C)c(C)c3)s2)cs1 | 20.7
COc1ccccc1NS(=O)(=O)c1ccc2c(c1)CCC(=O)N2 | 3.07
